Experimental data taken from PubChem BioAssay (EPA / NIEHS).
Records with an inconclusive call do not appear. Active and inactive are the calls of the source. The calls were made as follows: active = hit-call score of the fitted dose curve at least 0.9, where 1 is the maximum; inconclusive = response in the unintended direction; inactive = score below 0.9.

Experiments:
[1] = TOX21_p53_BLA_p2_viability: Viability Assessment in the Tox21 HCT-116 p53 Agonism Beta-lactamase Assay, Phase 2 (AID 2283591);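 also: compound exposure lasted 16 h at 37 °C; actives lower the ATP signal meaning cytotoxicity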
In short: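 HCT-116 p53-bla cells (4000/well) rested 5 h at 37C, then received compounds in DMSO (217-fold dilution) for 16 h at 37C, 5% CO2. After the CCF4 read, CellTiter-Glo was added; ATP luminescence was read after 30 min at room temperature.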

[2] = target: Cellular tumor antigen p53 (Homo sapiens) (UniProt P04637); assay: TOX21_p53_BLA_p2_ratio: Tox21 HCT-116 p53 Agonism Beta-lactamase Assay, Ratio, Phase 2 (AID 2283592)
In short: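 Ratio endpoint: beta-lactamase cleavage of CCF4-AM, blue (460 nm) over green (530 nm). HCT116 reporter line; 16 h treatment, 37C; substrate 2 h RT.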

[3] = target: Cellular tumor antigen p53 (Homo sapiens) (UniProt P04637); assay: TOX21_p53_BLA_p3_ratio: Tox21 HCT-116 p53 Agonism Beta-lactamase Assay, Ratio, Phase 3 (AID 2283596)
In short: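 Cells were seeded at 4000/well, rested 5 h at 37C, then dosed with DMSO compound solutions (217-fold dilution) for 16 h. CCF4-AM substrate was loaded for 2 h at room temperature, and the 460/530 nm emission ratio was fitted for gain of signal versus DMSO.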

[4] = TOX21_p53_BLA_p4_viability: Viability Assessment in the Tox21 HCT-116 p53 Agonism Beta-lactamase Assay, Phase 4 (AID 2283597);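 also: hits lower the luminescence signal meaning cytotoxicity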
In short: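 Cytotoxicity was inferred from loss of CellTiter-Glo luminescence. HCT116 cells had been dosed with compounds after 5 h plating, incubated 16 h at 37C and 5% CO2, and exposed to the CCF4-AM substrate for 2 h.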

[5] = target: Cellular tumor antigen p53 (Homo sapiens) (UniProt P04637); assay: TOX21_p53_BLA_p5_ratio: Tox21 HCT-116 p53 Agonism Beta-lactamase Assay, Ratio, Phase 5 (AID 2283599)
In short: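 HCT-116 cells carrying a p53-inducible beta-lactamase reporter were seeded at 4000 cells/well and dosed after 5 h with compound in DMSO (217-fold dilution). After 16 h at 37C, CCF4-AM substrate was added for 2 h, and the 460/530 nm emission ratio was scored as gain-of-signal versus DMSO.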

[6] = TOX21_p53_BLA_p5_viability: Viability Assessment in the Tox21 HCT-116 p53 Agonism Beta-lactamase Assay, Phase 5 (AID 2283600)
In short: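 Luciferase-coupled ATP quantitation of cells treated for 16 h (37C, 5% CO2) with test chemicals delivered in DMSO via a 217-fold dilution; 4000 cells/well; reagent incubated 30 min at room temperature before luminescence reading.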

[7] = target: Cellular tumor antigen p53 (Homo sapiens) (UniProt P04637); assay: TOX21_p53_BLA_p4_ratio: Tox21 HCT-116 p53 Agonism Beta-lactamase Assay, Ratio, Phase 4 (AID 2283601)
In short: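 HCT116 cells carrying an inducible beta-lactamase reporter were plated at 4000 cells/well, rested 5 h, then exposed to compounds in DMSO (217-fold dilution) for 16 h at 37C. CCF4-AM substrate was loaded 2 h at room temperature; 460/530 nm emission ratio scored gain-of-signal versus DMSO.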

Measured: AC50

Chain of Cellular tumor antigen p53 (Homo sapiens) (P04637 whole entry, looked up): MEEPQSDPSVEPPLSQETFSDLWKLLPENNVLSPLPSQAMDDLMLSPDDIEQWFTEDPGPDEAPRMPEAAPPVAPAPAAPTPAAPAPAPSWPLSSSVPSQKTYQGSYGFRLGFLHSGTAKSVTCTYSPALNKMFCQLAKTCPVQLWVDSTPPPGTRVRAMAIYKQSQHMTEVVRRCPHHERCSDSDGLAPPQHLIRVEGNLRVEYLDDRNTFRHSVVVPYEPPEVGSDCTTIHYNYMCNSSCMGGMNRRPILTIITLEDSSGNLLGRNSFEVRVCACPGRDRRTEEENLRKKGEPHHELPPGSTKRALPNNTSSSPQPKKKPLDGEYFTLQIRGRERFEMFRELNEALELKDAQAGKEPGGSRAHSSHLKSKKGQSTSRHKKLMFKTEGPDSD

O=C(O)Cn1c(C(=O)Nc2nc(-c3ccccc3Cl)cs2)cc2ccccc21
active: [4] 38.9 µM | [5] 37.1 µM | [6] 40.7 µM
inactive: [1] | [2] | [3] | [7]

Cc1c(C(C)C)c(=O)n(-c2ccccc2)n1C
inactive: [1] | [2] | [3] | [4] | [5] | [6]

CC(=O)Oc1cccc(O)c1
inactive: [1] | [2] | [3] | [4] | [5] | [6]

OCCCCCCO
inactive: [1] | [2] | [3] | [4] | [5] | [6]

CC(=O)O[C@@H]1C(=O)O[C@@H]2[C@H]1OC(=O)[C@@H]2OC(C)=O
active: [5] 36.7 µM
inactive: [1] | [2] | [3] | [4] | [6] | [7]

O=[N+]([O-])c1ccc2ncccc2c1
inactive: [1] | [2] | [3] | [4] | [5] | [6] | [7]

NCCNCCNCCN
inactive: [1] | [2] | [3] | [4] | [5] | [6] | [7]

CC(C)(C)C1(CCc2ccc(Cl)cc2)CO1 (stereo not drawn)
inactive: [1] | [2] | [3] | [4] | [5] | [6]

FC(F)OC(Cl)C(F)(F)F (stereo not drawn)
inactive: [1] | [2] | [3] | [4] | [5] | [6] | [7]

Cc1cc(NS(=O)(=O)c2ccc(N)cc2)nc(C)n1
inactive: [1] | [2] | [3] | [4] | [5] | [6] | [7]

CCCCCCOc1ccccc1C(N)=O
inactive: [1] | [2] | [3] | [4] | [5] | [6]

CCOc1ccc2nc(N)sc2c1
inactive: [1] | [2] | [3] | [4] | [5] | [6]

CCCCC1C(=O)N(c2ccccc2)N(c2ccc(O)cc2)C1=O (stereo not drawn)
active: [1] 19 µM | [2] 15.8 µM | [4] 17 µM | [5] 15.4 µM
inactive: [3] | [6] | [7]

O=C1O[C@H](CO)[C@@H](O)[C@H](O)[C@H]1O
inactive: [1] | [2] | [3] | [4] | [5] | [6] | [7]

C=CC1=C(C)C2=CC3=NC(=C(CC(=O)[O-])C4=NC(=C(C)C4=C([O-])[O-])C=c4[n-]c(c(C)c4CC)=CC1=N2)[C@@H](CCC(=O)[O-])[C@@H]3C.[Cu+2].[Na+].[Na+].[Na+]
inactive: [1] | [2] | [3] | [4] | [5] | [6] | [7]

CCN(CC)CCOCCOC(=O)C(CC)(CC)c1ccccc1
inactive: [1] | [2] | [3] | [4] | [5] | [6] | [7]

CCCCCCCCCCCCCCCCCCCCCC(=O)Nc1ccn([C@@H]2O[C@H](CO)[C@@H](O)[C@@H]2O)c(=O)n1
active: [2] 19 µM | [3] 23 µM | [7] 14.3 µM
inactive: [1] | [4] | [5] | [6]

CC(C)C(O)C(C)(C)CO (stereo not drawn)
inactive: [1] | [2] | [3] | [4] | [5] | [6] | [7]

CC(=O)OC[C@H]1O[C@@H](n2ncc(=O)[nH]c2=O)[C@H](OC(C)=O)[C@@H]1OC(C)=O
inactive: [1] | [4] | [6]
active: [2] 2.04 µM | [3] 3.15 µM | [5] 2.02 µM | [7] 2.61 µM

CC(C)NC(=O)c1ccccc1N
inactive: [1] | [2] | [3] | [4] | [5] | [6] | [7]

N#Cc1ccc2c(c1)N(CCCN1CCC(O)CC1)c1ccccc1S2
active: [2] 40.4 µM | [5] 35.4 µM | [7] 25.1 µM
inactive: [1] | [3] | [4] | [6]

NC(=O)c1ncn([C@@H]2O[C@H](CO)[C@@H](O)[C@H]2O)c1O
inactive: [1] | [2] | [3] | [4] | [5] | [6] | [7]

CC(C)NCC(O)COc1ccc(COCCOC(C)C)cc1 (stereo not drawn)
inactive: [1] | [2] | [3] | [4] | [5] | [6] | [7]

CC(Cl)C(Cl)Cl (stereo not drawn)
inactive: [1] | [2] | [3] | [4] | [5] | [6] | [7]

CN(C)c1ccc(C2(c3ccc(N(C)C)cc3)OC(=O)c3cc(N(C)C)ccc32)cc1
active: [2] 60.7 µM | [3] 13.5 µM | [7] 38.5 µM
inactive: [1] | [4] | [5] | [6]

CN(C)CC/C=C1\c2ccccc2Sc2ccc(Cl)cc21
inactive: [1] | [3] | [5] | [6]
active: [2] 33.1 µM | [4] 35.7 µM | [7] 21.9 µM

NS(=O)(=O)c1cc2c(cc1Cl)NC(C1CC3C=CC1C3)NS2(=O)=O (stereo not drawn)
inactive: [1] | [2] | [3] | [4] | [5] | [6] | [7]
